Measurements as given in ChEMBL document CHEMBL1201862, “PubChem BioAssay data set” (2004).
Out of some 390,000 compounds screened, about 910 (0.23%) were called active. Roughly 5% stayed inconclusive and do not appear here. No cut-off for these calls is given here. The full list was thinned out, with actives kept by preference.

The compounds below were run against T1, Ubiquitin carboxyl-terminal hydrolase 1 (Homo sapiens) (UniProt O94782) (assay: Inhibitors of USP1/UAF1: Primary Screen.).
T1 sequence (whole entry): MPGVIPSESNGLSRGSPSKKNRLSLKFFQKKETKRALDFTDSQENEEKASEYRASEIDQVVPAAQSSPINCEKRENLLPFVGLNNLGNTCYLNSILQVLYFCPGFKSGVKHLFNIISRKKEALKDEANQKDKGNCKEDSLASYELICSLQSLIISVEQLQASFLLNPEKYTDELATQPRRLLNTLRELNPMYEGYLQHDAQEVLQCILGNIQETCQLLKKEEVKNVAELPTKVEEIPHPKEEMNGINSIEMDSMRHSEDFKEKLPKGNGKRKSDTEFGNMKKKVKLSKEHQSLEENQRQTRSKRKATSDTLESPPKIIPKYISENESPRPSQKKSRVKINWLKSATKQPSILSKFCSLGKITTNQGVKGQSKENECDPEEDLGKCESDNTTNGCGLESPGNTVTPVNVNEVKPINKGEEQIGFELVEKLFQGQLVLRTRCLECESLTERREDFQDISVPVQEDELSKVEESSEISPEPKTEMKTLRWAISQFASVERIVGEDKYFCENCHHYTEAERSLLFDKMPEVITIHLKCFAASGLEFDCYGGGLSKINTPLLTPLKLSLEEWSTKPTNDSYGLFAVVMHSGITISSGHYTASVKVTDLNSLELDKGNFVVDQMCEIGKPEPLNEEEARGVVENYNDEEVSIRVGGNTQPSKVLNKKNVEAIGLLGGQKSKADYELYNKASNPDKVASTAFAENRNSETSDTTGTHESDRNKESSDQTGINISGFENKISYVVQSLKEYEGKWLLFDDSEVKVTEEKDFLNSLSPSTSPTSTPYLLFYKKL
Format: functional

Structure (SMILES)	Potency
CCOC(=O)C(C)C(C)=O (stereo unspecified)	355 µM (active)
